How the values were obtained:
Test in all cases: PBM binding z-score (relative to random genomic background probes); higher = stronger binding; sequences stand for … in GC…GCGATTGACAGCGTAGAATGAAGG
[1] = system: RARb homodimer (NR concentration 270 nM)
In short: (§1)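 Binding z-scores were set against random background probes. The data came from custom Agilent 4×180K protein-binding microarrays carrying double-stranded probes with 34-nt variable regions, incubated 1 h with ligand-free nuclear receptor dimers. Partner-specific antibodies detected binding, and scanned fluorescence was regression-normalized.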

[2] = system: RARg:RXRa (NR concentration 270 nM, RXRa partner concentration 90 nM)
In short: as §1

[3] = system: RARg homodimer (NR concentration 270 nM)
In short: as §1

[4] = system: RXRa DBDmut IVT, anti-RXR (DBD mutation: RXRa K156A/R161A, NR concentration 90 nM)
In short: as §1

[5] = system: RXRa homodimer (NR concentration 180 nM)
In short: as §1

[6] = system: THRa:RXRa (NR concentration 90 nM, RXRa partner concentration 90 nM)
In short: as §1

[7] = system: THRa homodimer (NR concentration 90 nM)
In short: as §1

[8] = system: VDR:RXRa (NR concentration 270 nM, RXRa partner concentration 90 nM)
In short: as §1

[9] = system: VDR homodimer (NR concentration 270 nM)
In short: as §1

Sequence	PBM binding z-score [1]	PBM binding z-score [2]	PBM binding z-score [3]	PBM binding z-score [4]	PBM binding z-score [5]	PBM binding z-score [6]	PBM binding z-score [7]	PBM binding z-score [8]	PBM binding z-score [9]
CCTGCAAGGTCATGGTCAGCTAATCTACAGTATG	4.17	6.01	6.24	3.84	6.36	4.04	2.86	4.76	2.64
CCGAGCAGGCCAGGGTCACTCAAGCATTTCGCTT	2.91	3.13	2.66	0.694	3.6	2.91	1.02	2.6	1.31
GCTACTTGGTCAGTAAAAGGTCACACACCGGTCG	5.14	5.37	5.09	0.64	5.41	3.55	2.08	4.16	2.09
GCATATGGGTAATACAAGGTGAAAGTCCGATTGT	0.725	0.405	0.402	0.208	0.486	3.98	0.841	0.212	0.115
TCTGCTAAGTCAGTTGGTCAGCTAACGAGCTGCC	-0.3	-0.611	-0.521	-0.0698	-0.61	-0.628	-0.977	-0.514	-0.941
GGAACGAGGGCATTCGAGCTGATAGCATGGCGAT	0.164	0.737	1.2	2.72	0.444	0.7	-0.936	0.809	1.53
AGAATGAGGTTACCAAAGATCAGGGTAACGCTTG	1.37	2.15	1.95	1.3	3.07	3.1	1.43	1.6	0.478
CGGCAAAGTTCAAGGTAACGTAACAGAAAGCAGC	3.52	5.32	6.01	4.49	4.62	2.79	0.581	3.52	2.71
ACTATTAGTTGGCTTAGGGCAACCGATACGACGC	0.69	0.504	0.733	0.512	0.326	0.788	0.529	0.158	0.021
CCCTACGGGTCACGAGGTTATAGCACGACGAGCG	4.13	6.2	5.6	1.19	7.45	3.59	1.02	5.13	1.66
TCTGCTAGGTCAGTTAGTCAGCTAACGAGCTGCC	1.99	2.4	3.3	0.561	0.813	0.906	-0.364	-0.204	-0.726
CATACAGGTTCAGCTAGGCCAGAGTAGGGACGGC	0.871	1.01	1.03	2.89	1.41	1.05	0.0311	1.99	2.65
CCGAATGGGGCATAAGGTTACCATAAGCCAGCCC	1.7	1.67	1.03	-0.221	1.49	2.1	1.45	0.232	-0.245
CGTCCAAGGTCAAAGGTAAGTGAAGAGATGACGG	4.06	6.23	6.89	3.8	7.74	3.91	1.96	4.55	2.48
TCTATTAGTTGAATAGGGCAACCGAAACAGCGGA	0.977	0.99	0.765	0.685	0.759	0.247	-0.423	0.6	-0.139
CGTCCAAGGTCATAGGTGGTCAGTGAAGACAGAT	4.26	5.65	5.75	3.99	5.94	4.18	2.79	4.72	3.02
TCTTGTAGATCAATAGAGGCTAAGAAAGTGCGCT	-0.029	0.139	-0.0605	0.703	0.213	0.676	-0.939	0.377	-0.123
TCTATTAGTTGAAGGGCAACCTACGAGTCCGTTT	1.2	0.698	0.806	1.51	0.858	0.233	-0.0206	0.986	1.42
TCGAGTAGGTTAGTCGGGGCATGCAGCCAACATA	0.498	-0.0315	-0.00519	0.0884	0.113	0.978	-0.26	1.24	-0.157
TGTCAAAGTTCACAGGTAACGTAAGTATCCACAC	4.22	5.7	5.98	3.69	5.48	2.53	-0.165	4.54	3.53
TCTGCTAGCTCAACGATGGTCAGCTAATCTGCTA	-0.694	-0.391	-0.546	0.109	-0.436	-0.558	-1.1	-0.662	-0.902
CGTCAAAGTTCAACTAAGGTATCGTAAAGCACGC	4.26	5.92	6.75	4.68	5.21	4.92	0.41	4.28	4.04
CGTCCAAGATCAGAGAGGTCAGTGAATGCCGAGT	3.9	2.95	3	0.949	2.5	2.64	0.926	3.82	2.37
CAACCTAGGTCACAGAGGTCAAAGTCCGTGCGTA	5.82	7.61	7.92	3.68	8.52	4.55	3.1	8.21	7.57
CCTAGCAGCCCAATCTGGGTCACTCAAGGCTTGA	1.77	0.615	0.301	-0.241	0.56	2.28	0.424	0.11	-0.324
CGAACTAGGTCAGAACAGGACTGTGAAGGATGAT	1.6	2.33	2.99	0.646	1.19	1.97	-0.0804	0.0454	-0.341

Sequence	PBM binding z-score [1]	PBM binding z-score [2]	PBM binding z-score [3]	PBM binding z-score [4]	PBM binding z-score [5]	PBM binding z-score [6]	PBM binding z-score [7]	PBM binding z-score [8]	PBM binding z-score [9]
AGTCAAACTTCACTAGGTAACGTAAGATTCAGCT	-0.374	0.121	0.346	0.238	-0.0168	0.342	0.203	-0.0334	-0.395
GGACCGAGGGCAAGTTGATAGCAGAGTTTGATGG	1.43	1.78	2.07	2.06	0.783	0.968	-0.0674	0.844	1.67
ACTCGGAGGACAAAGCTCAGAGCTACGCCAGTGA	-0.345	0.103	0.826	0.394	-0.292	0.233	-0.675	-0.859	-0.243
TCGAGTAAGTTACCAATGGGGCATTCAGCTTTCT	-0.474	-0.261	-0.771	0.494	-0.0395	-0.445	-0.524	0.0279	-0.319
CCTAGCAGGCCAATCTGGGTCACTCAGGGCTTGA	2.15	0.923	1.06	0.0967	0.498	3.58	0.158	0.721	-0.303
CAAACTGGGTCACAGAGGTCAAAGTCCGTGCGTA	5.5	7.14	7.26	3.26	7.99	4.4	2.19	7.58	5.91
TCTTGTAGATCAGCAGGGTAAGAAAGCTGGCCAA	-0.187	-0.327	-0.5	0.581	-0.0542	-0.165	-0.567	0.195	-0.255
CGAACTAGGGCAGAACAGGACAGTGAAGGATGAT	0.707	0.486	0.757	0.0235	-0.0297	1.58	-0.495	-0.31	-0.0975
GCTAGCAGGCCATTTGGGTCCCTCAATGACGGGC	-0.901	-0.417	-0.379	-0.721	-0.4	0.249	-1.01	-0.73	-0.499
CATACAGAGTCAGCTAGGCCAGAGTAGGGACGGC	-0.0712	-0.273	0.105	-0.231	-0.193	-0.152	-0.18	-0.518	-0.481
ATATGTAGGTTAGATCCGGGTCATTCAGGCTATG	2.63	3.21	1.63	0.691	2.65	3.63	2.08	3.5	1.71
ACGGACAGGTGATGAAGGTAACTCAGGCTATCAT	0.711	0.496	0.813	0.19	0.31	1.02	0.438	0.367	0.327
TCTTGTAGATCAACCGGAGGTTAAGAAAGATCGA	0.462	1.22	0.219	0.651	0.914	1.12	-0.269	0.672	-0.0131
CCTATTAGTTGACGATAAGGGCAACCGAAGCTCG	1.43	0.95	0.873	0.16	0.582	1.57	0.591	0.128	0.415
TCTTGTAGATCAACAGGAGGTTAAGAGAGATCGA	0.58	1.1	0.453	0.0129	0.887	1.01	-0.746	0.733	-0.539
TCTCGGAGGACACGAAAGCTCAGAGCTCGACATC	0.352	0.462	1.19	0.558	-0.227	1.23	0.151	-0.282	-0.801
TCATATAGGTAAAGTTGAAAGTCGAACGATATGA	0.521	0.699	0.882	1.02	1.15	0.311	-0.665	0.583	0.121
ATCGAAAGGTCGACGGTGAGTATACCCACCCGAA	2.53	4.19	3.92	0.878	4.27	1.88	-0.262	2.62	0.289
TCGAGTAGGCTACCAATGGGGCATTCAGCTTTCT	-0.245	-0.505	-0.706	-0.0858	-0.356	-0.828	-0.931	-0.442	-0.898
CATACAGGGTCAGCTAGGACAGAGTAGGGACGGC	3.14	4.21	4.66	1.58	3.74	3.54	1.31	4.03	1.19
TCTAGTTGGTCAAATGTCACACACTCGAAATGCG	1.64	1.73	1.78	1.24	1.68	0.653	0.677	1.44	0.702
CCTAGGAGGCCAGGGTCACTCAAGCATTTCGCTT	2.95	2.9	2.55	-0.274	3.08	2.8	0.866	2.44	1.02
TGAATGAGGTTATAAGGTCAGGGAACGTTGCAAA	4	5.81	4.21	1.11	5.44	4.24	3.73	4.04	1.88
TCTGCTAGGCCAGTTGGTCAGCTAACGAGCTGCC	-0.0493	-0.411	-0.212	-0.198	-0.79	-0.845	-1.4	-0.797	-1.5
CAGCCTAGGTCAGAGCCAGTATAGGAGGAACGTT	2.13	2.87	3.5	0.588	1.5	1.76	0.271	0.207	-0.348
ATCTCTAGGTAAAGTTCGGTGAAAGATCGATAGA	0.59	0.582	0.694	0.694	0.31	1.1	0.351	0.603	0.916

From the supplement of paper PMC6555819
